# In PubChem BioAssay (NCI):
# Compounds without any hit were thinned out: in the full panel of roughly 83,000, 20% have a hit.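 Treatment: one concentration, 48 hours, 96-well format. Scoring: percent growth, with anything below 10 considered active.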 Unmarked numbers belong to inactive results. Calls of active or inactive are those of the source.
# Legend:
# Experiment in all cases: NCI-60 one-dose screen, 48 h (100 = growth as untreated, 0 = no growth, -100 = all killed)
# Conditions in all cases: 10 µM
# SK-MEL-2 melanoma = system: SK-MEL-2 melanoma
# EKVX NSCLC = system: EKVX NSCLC
# SN12C renal = system: SN12C renal
# UO-31 renal = system: UO-31 renal
# TK-10 renal = system: TK-10 renal
# ACHN renal = system: ACHN renal
# CAKI-1 renal = system: CAKI-1 renal
# MOLT-4 leukemia = system: MOLT-4 leukemia
# CCRF-CEM leukemia = system: CCRF-CEM leukemia
# A498 renal = system: A498 renal
SMILES,growth (SK-MEL-2 melanoma),growth (EKVX NSCLC),growth (SN12C renal),growth (UO-31 renal),growth (TK-10 renal),growth (ACHN renal),growth (CAKI-1 renal),growth (MOLT-4 leukemia),growth (CCRF-CEM leukemia),growth (A498 renal)
Cc1c2cnccc2c(C)c2c1c1cc(O)ccc1n2C(C)C,-14.4% (active),9.67% (active),-6.79% (active),-3.92% (active),56.2%,-1.61% (active),15.6%,-4.53% (active),,
O=C1NC(=O)c2c(CCCSc3nc4ccccc4c(=O)n3CCc3ccccc3)cccc21,105%,16.3%,91.7%,70.6%,124%,69.9%,18.5%,81.3%,96%,
Nc1ccccc1NC(=O)c1ccc(CCCC(=O)Nc2ccc(C3CC3N)cc2)cc1 (stereo not drawn),-4.46% (active),53.5%,43.8%,62.8%,8.6% (active),52%,96.2%,22.6%,,
CCOC(=O)c1sc2ncnc(Nc3ccc4c(cnn4C(=O)Nc4ccc(C)c(Cl)c4)c3)c2c1C,83.5%,97.6%,96.5%,94.7%,90.8%,107%,96%,95.6%,,
Nc1ccc(-c2cccs2)cc1NC(=O)c1ccc(CCCC(=O)Nc2ccc(C3CC3N)cc2)cc1 (stereo not drawn),69.6%,73.9%,80.3%,75.8%,55.6%,83.5%,88.7%,47%,,
Cc1ccc(-n2c(C)nn3c(=O)c4c5c(sc4nc23)CN(C)CC5)cc1,95%,95%,97.6%,83.2%,82.4%,101%,88.5%,97.9%,,
O=C(Nc1ccccc1)Nc1ncnc2c1ncn2-c1ccccc1,104%,78.5%,83.3%,69.4%,75.2%,22.2%,82.5%,94.1%,,
COc1cc2c3c(n([C@@H]4CCOC4)c(=O)c2cc1OC)-c1cc2c(cc1C3=O)OCO2,94%,64.2%,18.3%,5.77% (active),99.7%,0.739% (active),23.2%,20.4%,,
Cc1c2cnccc2c(C)c2c1oc1ccccc12,112%,38.3%,69.1%,40.4%,48.4%,58.6%,66%,3.5% (active),62.8%,
IC(I)I,108%,102%,95.1%,97.2%,107%,110%,103%,102%,,
O=C1c2ccccc2-c2c1c1cccnc1c(=O)n2C[C@H](O)CO,101%,79.3%,35.6%,49.9%,84.7%,27.6%,65.5%,9.69% (active),,
c1cnc2[nH]cc(-c3nc(-c4ccsc4)cs3)c2c1,102%,42.6%,92%,62.7%,138%,85.3%,96.3%,79.6%,,
COC(=O)c1cc2oc(/C=C3/SC(=S)N(N)C3=O)cc2n1Cc1ccccc1,-14% (active),55.8%,63.5%,-22.1% (active),-4.58% (active),48.5%,,,6.84% (active),-76.4% (active)
O=S(=O)(NCCCNc1nccc(-c2cn(-c3ccccc3)nc2-c2ccc(Cl)c(O)c2)n1)c1ccccc1,65.5%,55.2%,67.2%,45.9%,76.9%,66.1%,90.4%,43.1%,,
COc1ccc([C@H]2[C@H](C(=O)Nc3cccnc3)c3ccccc3C(=O)N2c2ccccc2)cc1,86.2%,94.5%,99.4%,99.5%,93%,90.3%,93.7%,77.5%,,
COc1cc2c3c(n(C4CCNCC4)c(=O)c2cc1OC)-c1cc2c(cc1C3=O)OCO2,76.4%,-68.4% (active),-69% (active),-70.2% (active),76%,-81.7% (active),21.4%,-27.1% (active),,
O=C(CCCNC(=O)c1nc(-c2ccccc2)n(-c2ccccc2)n1)NO,97.9%,96.8%,101%,94.5%,85.9%,114%,98%,101%,,
Nc1ncnc2c1ncn2C1(CO)OCC(O)C(O)C1O (stereo not drawn),93.5%,100%,103%,87.9%,87.3%,107%,,,101%,108%
Cc1ccc(NCCN(C)CC(C)O)c2c(=O)c3ccccc3sc12 (stereo not drawn),90.6%,86.4%,49.6%,41.5%,45%,29.5%,,,31.3%,68.4%
O=C(N/N=C/c1cc([N+](=O)[O-])ccc1O)c1cccc2ccccc12,66.4%,33.5%,51.1%,19.1%,46.3%,15.7%,,,-8.77% (active),62.4%
Cn1c2ccccc2c2c3[nH][nH]c(=O)c3c3c4ccccc4[nH]c3c21,10.9%,49%,16.1%,-26.9% (active),93%,-8.79% (active),60.2%,5.9% (active),,
COc1ccc(-c2cc(-c3cc(OC)ccc3OC)nc(N)c2C#N)cc1,77.1%,70.5%,59%,69.4%,103%,66.1%,90.3%,85%,,
COc1cc2c3c(n([C@H]4CCOC4)c(=O)c2cc1OC)-c1cc2c(cc1C3=O)OCO2,99.8%,60%,22.9%,10.6%,90%,0.59% (active),33.5%,17.2%,,
CCNc1nc(C(F)(F)F)nc2c1sc(=S)n2-c1ccccc1,88.1%,86.1%,100%,104%,88.8%,93.1%,93.6%,81.8%,,
COc1ccc2nc(Cl)c(Cn3nnc(Cc4ccccc4)n3)cc2c1,49.6%,24.5%,57.3%,14.7%,34.9%,41.5%,43.9%,10.3%,,
Cc1c2c[n+](C(C)C)ccc2c(C)c2c1[nH]c1ccccc12,12.3%,29.4%,-11.8% (active),72.1%,54%,85.7%,96%,14.8%,,
CCCCCCCCCCOC(c1ccccc1)c1ccccc1,73.5%,90.4%,102%,75.6%,85.1%,88.8%,,,93.7%,109%
C/C=C/CSC(C)(C)C(=O)NC,109%,99.8%,106%,93.8%,103%,108%,,,98.5%,103%
CC(CN(C)C)Oc1ccccc1NC1=C(Cl)C(=O)C(Nc2ccccc2OC(C)CN(C)C)=C(Cl)C1=O (stereo not drawn),-61.2% (active),-71.7% (active),-96% (active),-99.9% (active),-97.8% (active),-98.4% (active),,,-1.98% (active),26.4%
CN(C)CCCOc1ccc(NC2=C(Cl)C(=O)C(Nc3ccc(OCCCN(C)C)cc3)=C(Cl)C2=O)cc1,-40.2% (active),-89% (active),-91.6% (active),-99% (active),-98.7% (active),-94.1% (active),,-23.4% (active),-31.2% (active),-49% (active)
